Reference: ChEMBL document CHEMBL3988442, “University of Dundee, Small-Polar-MMV Screening Library” (2021)
About 13,000 (27%) of roughly 48,000 compounds showed an effect of 50% or more. Some of the results follow.

Each compound was assayed on Wolbachia pipientis (assay: Anti-Wolbachia Cell-Based Screen). Conditions: 5 µM.
Type: functional
Design: scale not given: in the data most compounds retested in dose-response had high values

SMILES | Percent Effect
Fc1ccccc1CC1CCN(Cc2nccs2)CC1 | 9.425%
CC(C)c1nc(C2CCCN(c3nccc(C(F)(F)F)n3)C2)no1 (centres undefined) | 4.176%
O=C(CN1CCCCCCC1=O)NCc1ccccn1 | 8.013%
Cl.Cl.O=C(NCc1cncc2c1CCN(Cc1cccc(F)c1)C2)C1CC1 | 1.539%
COc1ccccc1S(=O)(=O)NCC(c1cccn1C)N(C)C (centres undefined) | 1.51%
O=C(O)C(F)(F)F.O=S(=O)(NC[C@]12COC[C@H]1CN(CCc1ccccc1)C2)C1CC1 | -3.746%
Cc1cc(C)n(CC2CN(CC(=O)NC3CCCC3)CCO2)n1 (centres undefined) | -2.568%
COc1cc(OC)cc(C2(O)CCN(Cc3nc(C)c(C)o3)CC2)c1 | -6.043%
CCc1nnc2n1CCN(C(=O)CN(CC)CC)C2 | 97.7%
CCCN(c1ccccc1C(=O)O)S(=O)(=O)c1cccc2cccnc12 | -16.07%
CCCc1cc(=O)[nH]c2nnc(SCC(N)=O)n12 | 23.5%
Cc1cnn(C2CN(c3nc(C)cc(N(C)C)n3)C2)c1 | -14.5%
Cc1cnn(C2(C(=O)O)CCN(c3ccncc3F)CC2)c1 | 13.66%
O=C(Cn1ccc2ncccc2c1=O)N1CCCCC1 | -19.73%
CC(NC(=O)CCC(=O)c1cccs1)c1nnc2n1CCC2 (centres undefined) | 109.2%
COc1ccccc1N1CCC(CNS(=O)(=O)c2c(C)nn(C)c2C)C1 (centres undefined) | -2.863%
OCC(CO)Nc1ccc2ccc(Cl)c(Cl)c2n1 | 21.88%
FC(F)(F)c1nnc2n1CCN(c1nc(C3CC3)ns1)C2 | 7.167%
Cc1cnc(CN(Cc2ccc(C#N)cc2F)C2CCN(C)C2)o1 (centres undefined) | 0.7186%
O=C(O)C(F)(F)F.c1cncc(CN2Cc3nccn3CC(Cn3cncn3)C2)c1 (centres undefined) | 126.5%
O=C(CN1CCc2cncnc2C1)NC1CCCCNC1=O (centres undefined) | -3.554%
Cl.NC(=O)COc1ccc(CNCc2ccc(F)cc2F)cc1 | -6.385%
Cc1csc2ncn(C(C)Cc3cccnc3)c(=O)c12 (centres undefined) | -2.167%

SMILES | Percent Effect
FC(F)(F)c1csc(N2CCN(Cc3ccccn3)CC2)n1 | 72.86%
O=C(N[C@@H]1CN(c2ncc(F)cn2)[C@@H]2COC[C@@H]21)c1cscn1 | -1.705%
CCN(CC)CCN(C)c1nc(-c2ccc(Cl)cc2)nc2c1CNC2 | -44.78%
CCC(SC)C(=O)N1CCC(n2cccn2)CC1 (centres undefined) | -7.031%
Cc1ccc(NC2CCN(C(=O)CCc3cscn3)CC2)nn1 | 118.6%
CN(C)c1ccc(CC2CCN(c3cnccn3)C2)nn1 (centres undefined) | 129.7%
Cc1cnc(C(=O)N2CCCCC2c2nc(C)cs2)cn1 (centres undefined) | 81.82%
Cc1cc(C(=O)NC2CCCOc3cc(Cl)ccc32)n(C)n1 (centres undefined) | 104.1%
Cc1noc(C)c1CN1C(=O)[C@H]2CC[C@@H]1CN(Cc1cccc(O)c1)C2 | -12.83%
Cn1cnc(S(=O)(=O)N2CCCn3cnc(CN4CCCC4)c3C2)c1 | 1.863%
CC(=O)NC1CCCN(Cc2ccc(-n3ccnc3)cc2)C1 (centres undefined) | 4.103%
Cc1cnc(NCC(C)(C)N2CCOCC2)nc1 | -8.824%
c1cnc(-c2nc(CNCCn3cccn3)cs2)nc1 | -8.125%
Cc1cc(-c2ccc(=O)n(CCNC(=O)C3CC3)n2)c(C)o1 | 72.81%
CC(Cn1cccn1)NC(=O)NCc1ccc(S(N)(=O)=O)cc1 (centres undefined) | 4.625%
CSCCCN1CCCC(Cn2ccnc2)C1 (centres undefined) | 13.29%
CCc1nnc2n1CCN(C(=O)c1ccc3c(c1)NC(=O)CO3)C2 | -1.668%
CCC(C)NC(=O)NCc1cc2n(n1)CCCN(C1CCCCC1)C2 (centres undefined) | 123%
CNC(=O)CN1CC[C@H]2CN(C(=O)c3ccoc3)C[C@H]2C1.O=C(O)C(F)(F)F | 90.52%
Cn1nc(C(C)(C)C)cc1NC(=O)Cn1ccccc1=O | 13.92%
CN(C)c1nc2c(c(N3CCC(O)CC3)n1)CN(CC1CCOC1)CC2 (centres undefined) | 9.412%
Cc1cnc(NCc2cnn(C)c2)nc1-c1cnn(C)c1 | 107.4%
CCc1nc(C)c([C@H]2CN(C)C[C@@H]2C(=O)NC(C)(C)c2ccccc2)[nH]1 | -16%

SMILES | Percent Effect
Cn1cnc(S(=O)(=O)N2CCN(CC3CC3)c3ncccc3C2)c1.O=C(O)C(F)(F)F.O=C(O)C(F)(F)F | -19.75%
Cc1ccccc1SCC(=O)N[C@H]1CC[C@H](n2cnnc2)CC1 | -8.466%
FC(F)(F)Sc1ccccc1NCc1nc(C2CC2)no1 | 0.6009%
Cn1cc(-c2nc(CN3CCN(CCO)CC3)cs2)cn1 | -9.549%
CN1CCN(C(=O)c2ccc3c(c2)[nH]c(=O)n3C2CCCC2)CC1 | 14.39%
O=C(O)C(F)(F)F.O=C(c1cccc(F)c1)N1CCC2(CC1)CC(N1CCOCC1)C2 | 110.5%
O=C(C(C1CC1)C1CC1)N1CCC(n2ccnn2)CC1 | -3.228%
CC(C)c1nc(C2CCCN(C(=O)c3ccc4[nH]nnc4c3)C2)no1 (centres undefined) | 134.9%
Cc1[nH]c(=O)sc1S(=O)(=O)N1CCCC1C(=O)NCc1ccsc1 (centres undefined) | 1.823%
Cc1ccc(C)c(OC(C)C(=O)NCc2cccnc2)c1 (centres undefined) | -19.9%
Cc1ccc2c(n1)N(C)CCN(C(=O)NC(C)C)C2.O=C(O)C(F)(F)F | -4.064%
OCC(O)CSCc1cn(-c2ccc(F)c(Cl)c2)nn1 (centres undefined) | 1.714%
CCC(C)NC(=O)Cn1c(Nc2cc(C)cc(C)c2)nc(C)cc1=O (centres undefined) | 130.9%
COC(=O)C1CCN(CC2(c3ccc(C)cn3)CCNCC2)CC1 | -5.791%
NC(=O)C1CCN(C(=O)c2ccc(Cn3cc(Br)cn3)cc2)CC1 | -10.39%
CCn1ccnc1CN(C)CC1CCCN1c1cccnn1 (centres undefined) | 7.087%
COCC(=O)N1CCCC(c2nc(N(C)C)ncc2-c2ccccc2)C1 (centres undefined) | 96.39%
O=C(CN1CCCS1(=O)=O)Nc1ccc(OC2CCCC2)c(Cl)c1 | -10.49%
CN(C)c1nccc(N(C)Cc2ncnn2C)n1 | 4.507%
CS(=O)(=O)CC(=O)N1C[C@@H]2COC[C@]2(c2nnc(C3CC3)o2)C1 | -25.79%
Cc1nnc(CN(Cc2ccccc2Cl)C2CCCC2)o1 | -12.06%
CSCC(=O)Nc1nccn1Cc1ccc(Br)cc1 | -2.171%
COCC1CN(Cc2ccncc2)Cc2nnn(CC3CC3)c21.O=C(O)C(F)(F)F.O=C(O)C(F)(F)F (centres undefined) | -5.053%
